The source made the active and inactive calls. Calls come from the whole dose curve.
What was measured:
Experiment in all cases: Confirmatory Screen for Target Class Profiling of Small Molecule Inhibitors of Methyltransferases (AID 1745852); for activity change, negative = inhibition: % is set by controls: 0 for no effect and ±100 for the full control effect
[1] = target: Catechol O-methyltransferase (Homo sapiens) (UniProt P21964); conditions: MTase-Glo luminescence, SAH detection, recombinant enzyme; measured here: COMT max response; stronger effect = lower value
Chain of Catechol O-methyltransferase (Homo sapiens) (P21964 whole entry, looked up): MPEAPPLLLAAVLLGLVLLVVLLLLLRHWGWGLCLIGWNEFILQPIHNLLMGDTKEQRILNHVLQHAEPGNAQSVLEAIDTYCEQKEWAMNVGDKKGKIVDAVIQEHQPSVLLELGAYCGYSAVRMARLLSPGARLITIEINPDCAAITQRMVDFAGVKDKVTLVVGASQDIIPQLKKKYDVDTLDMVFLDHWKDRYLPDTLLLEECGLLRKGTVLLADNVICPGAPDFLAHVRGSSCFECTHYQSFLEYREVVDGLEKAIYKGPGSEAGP

[2] = target: Guanidinoacetate N-methyltransferase (Homo sapiens) (UniProt Q14353); conditions: activity change, negative = inhibition: at 57.3 µM (top of the series) unless noted
[3] = target: Nicotinamide N-methyltransferase (Homo sapiens) (UniProt P40261); conditions: MTase-Glo luminescence, SAH detection, recombinant enzyme; measured here: NNMT max response; stronger effect = lower value
Chain of Nicotinamide N-methyltransferase (Homo sapiens) (P40261 whole entry, looked up): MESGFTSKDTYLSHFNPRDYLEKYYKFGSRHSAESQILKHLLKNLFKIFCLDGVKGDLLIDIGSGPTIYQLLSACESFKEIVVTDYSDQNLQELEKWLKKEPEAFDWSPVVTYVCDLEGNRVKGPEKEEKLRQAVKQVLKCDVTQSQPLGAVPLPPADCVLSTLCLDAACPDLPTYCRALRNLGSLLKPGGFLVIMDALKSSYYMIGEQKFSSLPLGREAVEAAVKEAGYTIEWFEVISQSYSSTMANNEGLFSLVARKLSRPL

[4] = target: Phenylethanolamine N-methyltransferase (Homo sapiens) (UniProt P11086); conditions: MTase-Glo luminescence, SAH detection, recombinant enzyme; measured here: PNMT max response; stronger effect = lower value
Chain of Phenylethanolamine N-methyltransferase (Homo sapiens) (P11086 whole entry, looked up): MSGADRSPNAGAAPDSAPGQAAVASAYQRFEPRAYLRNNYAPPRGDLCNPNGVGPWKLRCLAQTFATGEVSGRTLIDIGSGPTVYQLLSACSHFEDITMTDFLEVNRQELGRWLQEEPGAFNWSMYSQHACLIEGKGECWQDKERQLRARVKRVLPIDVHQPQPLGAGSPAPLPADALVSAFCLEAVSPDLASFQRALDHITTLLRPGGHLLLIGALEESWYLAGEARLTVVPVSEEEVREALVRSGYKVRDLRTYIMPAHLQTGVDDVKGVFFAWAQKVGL
Potency is the fitted concentration of half-maximal effect.

| Structure (SMILES) | activity [1] [%] | activity change, negative = inhibition [2] | activity [3] [%] | activity [4] [%] | Potency [2] |
| --- | --- | --- | --- | --- | --- |
| O=C(CCCc1nnc2n3nc(-c4ccccc4)nc3c3ccccc3n12)N1CCC(N2CCCCC2)CC1 | -14.2 | -7.55% | -20.9 | -10.5 |  |
| COC(=O)C(Cc1c[nH]c2ccccc12)NC(=O)c1ccccc1Br (stereo not given) | -2.16 | 0% | -4.76 | -7.16 |  |
| CCOC(=O)CC1(NC(=O)N2CCn3cccc3C2Cc2ccccc2)CCCCC1 (stereo not given) | 2.42 |  | -6.48 | -4.39 | inactive |
| C[C@H]1CN(C(=O)Nc2ccc(F)cc2F)C[C@@H]1c1nc(-c2ccccc2)no1 | 6.81 |  | -92.4 | 9.33 | 0.769 µM (active) |
| Cc1ccc2c(c1)c(=O)[nH]c1c(C(=O)NCc3ccc4c(c3)OCO4)sc(=S)n12 | -32.7 |  | -60.7 | -35.6 | 17.1 µM (active) |
| CCCn1c(=O)c2ccccc2n2c(=O)n(CC(=O)c3cccc(Cl)c3)nc12 | -8.93 | -4.81% | -46.1 | -9.61 |  |
| CCCn1c(=O)c2ccccc2n2c(=O)n(CC(=O)c3cc(C)ccc3C)nc12 | 1.84 | 0% | -36.8 | -0.0841 |  |
| CN(C)CCOCC1(C)COc2ccc(C(=O)Nc3ccc4[nH]ccc4c3)cc2N1 (stereo not given) | 1.58 | 9.89% [at 85.7 µM] | 2.73 | 0.534 |  |
| Cc1c(C(=O)O)ccc2c1N[C@@H](c1cccc(C(F)(F)F)c1)[C@H]1CC=C[C@@H]21 | -4.24 | -0.164% | -5.85 | -7.15 |  |
| CCc1cc2c(cc3n2CC(C)(C(=O)NC2CCC(C)CC2)N(C(C)CCc2ccco2)C3=O)s1 (stereo not given) | -10.7 | -18.6% | -6.06 | -12.3 |  |
| CC[C@H](C)NC(=O)c1sc(=S)n2c1[nH]c(=O)c1cc(Cl)ccc12 | -75.3 |  | -78.5 | -77 | 24.1 µM (active) |
| O=C(CCc1ccccc1)N1CCNc2cnc(Nc3cccnc3)nc2C1 | -28.2 | -16.6% [at 85.7 µM] | -21.6 | -41.2 |  |
| CCOCCCN1C(=O)c2cc3c(OC)ccc(OC)c3n2CC1(C)C(=O)NC1CCCCC1 (stereo not given) | -8.08 | -4.76% | -17.7 | -10.4 |  |
| O=C(NCCc1ccc(Cl)cc1)c1ccc2c(=O)[nH]c3c(C(=O)NCC4CCCO4)sc(=S)n3c2c1 (stereo not given) | -36.2 |  | -49.4 | -36.4 | 27.1 µM (active) |
| O=C(CCc1nnc2n(CCc3ccccc3)c(=O)c3ccccc3n12)N1CCN(c2ccccc2)CC1 | 0 | 0% | -41 | 0.144 |  |
| CC1CCN(CCCNC(=O)CCc2nnc3n(Cc4ccc(Cl)cc4)c(=O)c4ccccc4n23)CC1 | -7.96 | -1.55% | -19 | -5.13 |  |
| CC1CCCCN1CCCNC(=O)c1cc2c(s1)CN(C1CCCC1)C2 (stereo not given) | 3.35 | 2.38% | 3.93 | 4.11 |  |
| CC1(C(=O)NC2CCCC2)Cn2c(c(-n3cccc3)c3ccccc32)C(=O)N1Cc1ccccn1 (stereo not given) | 1.3 | 1.85% | -46.2 | 0 |  |
| COCc1cc(NCCCNc2cccnc2)ncn1 | -19.2 | -12.2% | -14.1 | -21 |  |
| Cc1ccc(C(=O)O)c2c1N[C@H](c1cccc(Cl)c1)C1CC=CC21 (stereo not given in full) | 2.41 |  | 3.29 | 2.81 | inactive |
| CC(C)CCn1c(=O)c2ccccc2n2c(CCC(=O)N3CCN(Cc4ccccc4)CC3)nnc12 | 3.34 | 0% | -63.2 | -0.865 |  |
| O=C(Nc1ccc2c(N3CCOCC3)ncnc2c1)c1cccc(Cl)c1 | -10.9 | -4.21% | -7.95 | -22.8 |  |
| CCN(CC)CCNC(=O)CCc1nnc2n(Cc3ccc(Cl)cc3)c(=O)c3ccccc3n12 | 2.48 | 0% | -12.4 | 0 |  |
| CC(NC(=O)c1ccc2c(=O)nc3c(-c4cccc(F)c4)n[nH]n3c2c1)c1ccc(F)cc1 (stereo not given) | -18.4 |  | -28.4 | -25.5 | 13.6 µM (active) |
| CC1(C)[C@H](Cc2cc(-c3ccccc3)on2)C[C@@H]1NCC1CC1 | 1.83 | -0.152% [at 85.7 µM] | -6.44 | -13.1 |  |

From PubChem BioAssay (NCATS)
